Experimental data reported in PubChem BioAssay AID687001 (Broad Institute, 2013).
Results with a measured potency or affinity are listed apart.

Biological target: Protein S100-A4 (Homo sapiens) (UniProt P26447)
Experiment: human S100A4 peptide interaction inhibition curves – biochemical, fluorescence polarization, cherry-picked hits, dose response (AID 687001);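 note: 0% = DMSO neutral control wells and -100% = TFP positive control wells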
Settings: FP, S100A4/TAMRA-myosin IIA peptide binding; series mostly up to 11 µM; activity change, negative = inhibition: at the top concentration;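 active = signal-lowering compounds whose fitted half-maximal concentration is at or below twice the top tested dose in every run; inconclusive = runs disagree, flat 30 to 70% inhibition, or poor curve fit; inactive = the rest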

Sequence of Protein S100-A4 (Homo sapiens) (P26447 whole entry, looked up): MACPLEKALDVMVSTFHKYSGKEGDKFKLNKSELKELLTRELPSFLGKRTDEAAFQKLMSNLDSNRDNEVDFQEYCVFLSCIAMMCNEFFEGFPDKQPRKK

Activity change, negative = inhibition, inactive:
COc1cc(O)c(C(=O)O)c(CCc2ccccc2)c1 1.56%
Cc1nn(C)cc1S(=O)(=O)Nc1ccc(C(F)(F)F)cc1 -0.107%
C[C@H]1CN([C@@H](C)CO)C(=O)c2cc(NC(=O)NC3CCCCC3)ccc2O[C@@H]1CN(C)Cc1ccc(C(=O)O)cc1 -1.93%
O=C(NCc1ccccc1)c1cc(C2CCCCN2S(=O)(=O)c2ccccc2)on1 (centres undefined) -4.47%
CC(C)C#Cc1ccc2c(c1)O[C@@H](CN(C)C(=O)NC(C)C)[C@H](C)CN([C@H](C)CO)S2(=O)=O 0.298%
CC(=O)Nc1ccc(S(=O)(=O)Nc2ccc3c(c2)OCO3)cc1 -3.04%
CC(C)n1c(CNC(=O)c2ccccc2F)nnc1SCC(=O)c1ccc(F)cc1 28%
COc1cccc(CNC(=O)C2CCCN(S(=O)(=O)c3ccc4c(c3)C(C)(C)C(=O)N4C)C2)c1 (centres undefined) -4.47%
O=C(CCc1ccccc1)Nc1sc2c(c1C(=O)O)CCCC2 -4.68%
Cc1ccc2[nH]c(=O)c3cc(C(=O)NCCC(C)C)sc3c2c1 -0.619%
Cn1cccc1C(=O)NNC(=O)c1ccccc1Br 1.23%
C#CCNCCS(=O)(=O)N(Cc1ccc(Br)cc1)[C@@H](CC(C)C)C(=O)O -1.51%
Cc1[nH]c(C)c(S(=O)(=O)N2CCN(c3ccccc3F)CC2)c1C(=O)N1CCCCC1 -2.64%
C=CCSc1n[nH]c(-c2cccs2)n1 -1.92%
Cc1ccc(/C=C2/SC(=O)N(CC(=O)N3CCOCC3)C2=O)s1 7.53% [at 2.6 µM]
COC(=O)c1cccc(NC(=O)c2ccc3c(c2)C(=O)N(Cc2cccnc2)C3=O)c1 -2.91%
COc1ccc2c3c(n(C)c2c1)[C@H](CO)N(C(=O)c1ccccc1)CC31CCN(C(=O)c2ccccc2)CC1 7.85%
O=C(CN1C(=O)NC2(CCCCCCC2)C1=O)Nc1c(Cl)cccc1Cl -3.09%
CN(C)C(=O)C[C@@H]1C=C[C@H](NC(=O)Nc2cccc(F)c2)[C@@H](CO)O1 -2.87%
O=C(C1CCCC1)N1C[C@@H]2[C@H](c3ccccc31)[C@@H](CO)N2C(=O)c1ccccc1F -2.14%
O=C(C[C@H]1C[C@@H]2c3cc(NC(=O)C4CCOCC4)ccc3O[C@@H]2[C@H](CO)O1)NCCN1CCCCC1 -1.82%
C[C@@H]1CN([C@H](C)CO)C(=O)c2c(c3ccccc3n2C)-c2ccccc2CO[C@H]1CN(C)S(=O)(=O)c1ccccc1 8.35%
Cc1cccc(Nc2c3c(nc4ccccc24)CCC3)c1 -2.25%
C[C@@H]1CN([C@@H](C)CO)C(=O)c2cc(C#Cc3ccccc3)cnc2O[C@H]1CN(C)C(=O)c1ccccc1F 2.25%
Cc1cc2cc(C#N)c(N3CCOCC3)nc2cc1Cl 2.91%
Cc1ccc(CCNC(=O)c2ccc(CS(=O)(=O)c3ccccc3C)o2)cc1 1.67%
CC(C)C#Cc1ccc([C@H]2[C@@H](CO)N(C(=O)c3cccc(F)c3)[C@H]2C#N)cc1 1.73%
O=C(c1ccccc1)c1ccc(C(=O)N2CCN(c3ccccc3O)CC2)cc1 -2.23%
COc1ccc(S(=O)(=O)Nc2ccc3c(c2)C(=O)N([C@H](C)CO)C[C@H](C)[C@H](CN(C)C(=O)Nc2ccccc2)OCCCC[C@H](C)O3)cc1 19%
C[C@H](CO)N1C[C@H](C)[C@@H](CN(C)Cc2ccc(Cl)c(Cl)c2)Oc2c(NS(=O)(=O)c3cccs3)cccc2C1=O 2.58%
CCCCCN(C(=O)CCC(=O)OCC(=O)Nc1cccc(SC)c1)c1c(N)n(CCCC)c(=O)[nH]c1=O -0.499%
COc1ccc(S(=O)(=O)Nc2ccc3c(c2)CC(=O)N([C@H](C)CO)C[C@H](C)[C@@H](CN(C)CC2CC2)O3)cc1 8.47%
O=C(NCCC1CCCCN1S(=O)(=O)c1ccccc1)C(=O)NCC1CCCO1 (centres undefined) -6.23%
Cc1ccc(NC(=O)CCCCCN2C(=O)[C@@H]3Cc4ccccc4CN3C2=O)cc1 -0.003%
COc1ccc(CN2CC3(CN(C(=O)c4ccccc4)C3)c3c([nH]c4cc(OC)ccc34)[C@H]2CO)cc1 16.1%
O=C1CCCn2cc(nn2)COC[C@@H](Cc2ccccc2)N1 -0.294%
CCc1ccc(C(=O)NNC(=O)c2c(CC)noc2C)cc1 1.61%
O=C(O)CSc1c2c(nc3cc(C(=O)Nc4cccc(C(F)(F)F)c4)ccc13)CCCC2 6.23%
CCOC(=O)Cc1csc(NC(=O)c2c(-c3ccccc3)noc2C)n1 -2.68%
